Screening results as filed in PubChem BioAssay.
Sampled rows, rich in hits. Any-hit rate of the full collection: about 9.2%.
Rab9 promoter act: activators of Rab9 promoter; Huh7 Rab9 promoter-luciferase reporter, luminescence, 24 h; Potency, µM (series often up to 9.22 µM), for the others: at the highest dose activation, negative = inhibition, usual class: activators; hit rate 2.8% among 320,000; also: % of control where 0% means no effect; nearly all actives have a fitted effect of over 60% in size
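Luciferase signal after 10 min detection reagent at ambient indicates Rab9 promoter upregulation; stably transfected Huh7 cells were treated 24 h with compound in DMSO at 37 °C, 5% CO2.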
SMN2 splice up: enhancers of SMN2 splice variant expression | HEK293 SMN2-luciferase splicing reporter, luminescence, 30-36 h | Potency, µM (top dose mostly 46.1 µM), without a hit: top-dose activity change, positive = activation, actives largely listed as activators | hit rate 2.8% among 210,000 | AID 1458; also: % of control where 0% means no effect; nearly all actives have a fitted effect of over 55% in size
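HEK293 cells carry an SMN2 […]–luciferase reporter in which exon 7 inclusion puts luciferase in frame. Cells were plated 10-12 h before compound addition, then incubated 30-36 h at 37C. ONE-Glo luminescence was read; sodium butyrate at 4.5 mM final served as control.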
ELG1 repair inh: inhibitors of ELG1-dependent DNA repair in HEK293T cells; Potency, µM (doses to about 46.1 µM), for inactives: at the top dose activity change, negative = inhibition, hits mostly inhibitors; HEK293T ELG1-luciferase reporter, luminescence, 16 h; DNA damage induced by 5-fluorouridine; hit rate 2.3% among 330,000; also: % is scaled to controls: 0 for no effect and ±100 for the full control effect; nearly all actives have a fitted effect of over 55% in size
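Quantitative HTS, concentration-response format. 2,000 cells/well co-treated with 5-fluorouridine and compound, 16 hr in 5% CO2 at 37 °C; ONE-Glo luminescence read after 30 min.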
FLuc counter: inhibits or activates purified firefly luciferase, miR-21 counter-screen | hit rate 6.9% among 360,000 | Potency, µM (titrated, usually from 57.5 µM), for inactives: at the highest dose activity change, negative = inhibition, actives largely listed as inhibitors | P08659 | purified FLuc, Km substrates, luminescence inhibition;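 also: plate controls were vehicle for no effect and reference inhibitor for full effect; nearly all actives have a fitted effect of over 55% in size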
Target sequence (P08659 whole entry, looked up): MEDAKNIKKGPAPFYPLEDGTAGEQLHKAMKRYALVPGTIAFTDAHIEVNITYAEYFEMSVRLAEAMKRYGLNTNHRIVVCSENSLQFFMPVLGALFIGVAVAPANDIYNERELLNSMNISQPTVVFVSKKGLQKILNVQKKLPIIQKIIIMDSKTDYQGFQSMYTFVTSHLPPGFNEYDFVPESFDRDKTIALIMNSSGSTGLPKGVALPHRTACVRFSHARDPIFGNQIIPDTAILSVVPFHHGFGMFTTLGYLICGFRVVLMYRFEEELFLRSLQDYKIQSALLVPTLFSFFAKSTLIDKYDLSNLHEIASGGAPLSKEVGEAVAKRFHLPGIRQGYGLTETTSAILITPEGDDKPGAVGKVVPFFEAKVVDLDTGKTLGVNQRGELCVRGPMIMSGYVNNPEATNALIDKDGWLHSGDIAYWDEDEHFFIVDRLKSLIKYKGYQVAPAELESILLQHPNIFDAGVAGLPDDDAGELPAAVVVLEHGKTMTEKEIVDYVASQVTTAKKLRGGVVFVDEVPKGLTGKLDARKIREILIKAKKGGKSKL
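Biochemical qHTS of compounds, final roughly 60 µM downward over six points, against 10 nM purified firefly luciferase using Km concentrations of substrates (10 uM D-luciferin, 10 uM ATP) in Tris acetate pH 7.5 buffer; luminescence output.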
NPC1 prom act: activates the NPC1 promoter; Huh7 NPC1 promoter luciferase reporter, 24 h; Potency, µM (series often up to 9.22 µM), for the others: top-dose activation, hits mostly activators; hit rate 2.4% among 320,000; also: % of control where 0% means no effect; nearly all actives have a fitted effect of over 60% in size
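Luminescence read-out of NPC1 promoter-driven luciferase in stably transfected Huh7 cells; compounds delivered in DMSO and left 24 h at 37C, 5% CO2, qHTS titration format.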
ELG1 genotox: genotoxicity induction in ELG1-luciferase HEK293T cells; Potency, µM (highest dose often 46 µM), inactives show top-dose activity change, positive = activation, actives largely listed as activators; hit rate 1.3% among 330,000; HEK293T ELG1-luciferase reporter, luminescence, 16 h; also: % of control where 0% means no effect; nearly all actives have a fitted effect of over 60% in size
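HEK293T cells expressing luciferase-tagged ELG1 were exposed to compound or DMSO vehicle for 16 hr at 37 °C and 5% CO2. Luciferase activity was then measured with ONE-Glo after 30 min at room temperature.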
* marks the source's active call; other numbers are inactive results; ? = inconclusive; · = no result given; [ ] = dose if it differs, or a comment. Calls follow the shape of the dose curve; as a rule, active = well fitted curve in the direction sought with a large enough effect; inconclusive = small, poorly fitted or top-dose-only effect, or another doubt; inactive = no such curve, though single readings can be large; an effect the other way counts as inactive or inconclusive. Potency is read from the fitted curve at half-maximal effect.

SMILES	Rab9 promoter act	SMN2 splice up	ELG1 repair inh	FLuc counter	NPC1 prom act	ELG1 genotox
Cc1ccc(S(=O)(=O)C(CNC(=O)C(=O)NCCc2ccc(Cl)cc2)c2cccs2)cc1 (stereo not given)	·	·	·	-10%	·	·
O/C(=C\c1nc2ccccc2[nH]1)c1cccs1	4µM*	·	?	13µM*	3.5µM*	?
O=C(COc1ccc2c3c(c(=O)oc2c1)CCC3)Nc1ccccn1	5µM*	·	?	0.27µM*	0.4µM*	1.6µM*
CN(C(=O)CC(=O)Nc1ccc2nc3n(c(=O)c2c1)CCCCC3)c1ccccc1F	·	-9%	·	-9%	·	·
Cc1ccc(C(=O)NC2CCSC2=O)cc1 (stereo not given)	-8%	-15%	26%	4%	0%	6%
CSc1ccc(/C=N/n2c(C)nnc2C)cc1	-6%	10%	?	-4%	-10%	10%
COc1ccc(N(CC(=O)NCCc2cccc(C)c2)S(=O)(=O)c2c(C)noc2C)cc1	3%	-8%	2%	1%	-17%	-5%
Cc1[nH]cnc1C(=O)N/N=C/c1ccc([N+](=O)[O-])s1	24%	·	?	?	3%	-5%
O=[N+]([O-])c1ccc(/C=N/Nc2ccc3ccccc3c2)o1	?	9%	?	11µM*	?	13%
COc1ccc(Cn2c(O)c(C=Nc3ccc(O)cc3)c3ccccc3c2=O)cc1	-2%	-13%	23µM*	-8%	-3%	-3%
Cc1nn(CC(=O)Nc2ccc3c(c2)nc2n3CCN(C3CCCCC3)C2)c(=O)c2ccccc12	-2%	·	-2%	21µM*	9%	1%
CCC1CCCCN1S(=O)(=O)c1ccc(C(=O)Nc2nnc(-c3cccs3)o2)cc1 (stereo not given)	-25%	-106%	?	9%	-28%	-6%
Cc1ccccc1OCC(=O)Nc1ccc2c(c1)OCCO2	2.8µM*	·	?	9.5µM*	3.5µM*	?
COc1ccc(-c2sc3cc4c(cc3c2C#CCO)OCO4)cc1	3%	·	18%	?	14%	1%
Cc1ccc(C(=O)Nc2cccc(C(=O)N/N=C/c3ccc(F)cc3)c2)cc1	1.4µM*	·	?	2.4µM*	2.2µM*	15%
Cc1nn(CC(C)C)c(=S)[nH]c1=O	-9%	5.6µM*	11%	0%	-4%	-4%
Cc1cccc(OCCn2c(SCC(N)=O)nc3ccccc32)c1	·	7%	·	4%	·	·
Cc1ccc(-c2nc3cc(C(C)C)ccc3o2)cc1NC(=O)c1cc2ccccc2o1	·	-8%	·	2.4µM*	·	·
Cc1ccc(C(=O)Nc2ccc(N3CCOCC3)cc2)cc1	4µM*	·	?	12µM*	2.8µM*	21µM*
Cc1ccc(-c2c(=O)n(OCc3ccccn3)c3ccccc3[n+]2[O-])cc1	-9%	·	?	1%	-9%	4%
Cc1ccc(NC(=O)/C(C#N)=C/c2cccs2)c(C)c1	3.5µM*	13µM*	?	-15%	2µM*	?
CCN(CC)c1ccc2cc(C(C)=O)c(=O)oc2c1	20%	4%	?	?	1%	?
Cc1ccccc1C1=N/C(=C/c2cccs2)C(=O)O1	3%	-21%	22%	3.4µM*	0%	0%
COc1ccc(NC2=C(c3ccc(OC)cc3)C(=O)c3ccccc32)cc1	12%	-4%[1.84 µM]	-6%	-2%	6%	5%
O=C1/C(=C/c2ccco2)CCc2ccccc21	?	?	?	2.1µM*	4µM*	7.3µM*
SMILES	Rab9 promoter act	SMN2 splice up	ELG1 repair inh	FLuc counter	NPC1 prom act	ELG1 genotox
O=C(O)c1ccc(/C=C2\COc3ccccc3C2=O)cc1	-8%	·	?	19µM*	-3%	-5%
CC(C)(C)c1ccc(C2CC2C(=O)N/N=C\c2ccc[nH]2)cc1 (stereo not given)	-60%	·	?	17µM*	-40%	22%
CCN1C(=O)/C(=C2\C=Cc3cc(C)ccc3N2CC)OC1=S	5%	6%	29%	-14%	1%	9%
Cc1cccc(OCCSc2nc3ccc(NC(=O)c4cccs4)cc3s2)c1	·	·	·	1%	·	·
CCCCOC(=O)/C(C#N)=C\c1ccc(-c2ccc(Cl)cc2)o1	·	-8%	·	?	·	·
O=C(Cn1c(=O)oc2cc(S(=O)(=O)NC3CCCC3)ccc21)Nc1ccc(F)c(F)c1	·	16%	·	1%	·	·
Cc1ccc(-n2c3nc(=O)[nH]c(=O)c-3cc3c(C)nn(-c4ccccc4)c32)cc1C	·	5%	·	-4%	·	·
CSc1ccc(/C=C(\C#N)C(=O)NC2CCCCC2)cc1	-4%	-7%[1.84 µM]	?	3%	-2%	1%
CC(=O)c1cccc(NC(=O)c2ccc3c(c2)N(Cc2ccc(C)cc2)CCS3)c1	·	13%	·	3%	·	·
CCOC(=O)c1ccc(-c2c(C)cc3oc(=O)cc(-c4ccccc4)c3c2C)cc1	·	·	1%	·	·	3%
NC(=O)N/N=C/c1ccccc1OC(=O)c1ccccc1Br	-2%	-23%	-1%	27µM*	-5%	-8%
N#C/C(=C\c1cn(CCOc2ccccc2F)c2ccccc12)C(=O)NCc1cccs1	7%	-11%[1.84 µM]	14%	1%	-5%	6%
Cc1ccc(C(=O)NC(=S)Nc2ccc3c(c2)OCCO3)c(C)c1	?	15%	?	9.5µM*	?	?
COc1ccc2c(c1)C(c1cccs1)=NNC(c1ccncc1)=N2	-8%	·	?	-16%	-3%	-6%
O=C(O)CCSc1nc2ccccc2s1	0%	-32%	-19%	21µM*	-4%	-13%
